Screening data deposited in PubChem BioAssay by National Center for Advancing Translational Sciences (NCATS).
HCV inhibitor – blocks hepatitis C virus; Huh7.5.1 HCVcc-Cre infection, luciferase reporter, 44 h; Potency, µM (highest dose often 41.8 µM), usual class: inhibitors; actives 3.4% (n = 340,000); AID 651820; active = well fitted inhibition curve with a large enough effect; inconclusive = small, poorly fitted or top-dose-only effect, or another doubt; inactive = no such curve, though single readings can be large or run the other way
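Infectious HCVcc-Cre (~0.5 moi) was added to cells just after compound, with cells seeded 4 h earlier at 1,000 per well. Luciferase activity after 44 h culture reported infection; substrate was incubated 15 min at room temperature before reading.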
VACV mCherry inh – vaccinia inhibition (mCherry reporter); Vaccinia virus mCherry reporter infection, fluorescence; Potency, µM (series often up to 36.5 µM), actives largely listed as inhibitors; actives 0.63% (n = 310,000); AID 720579; calls by dose curve; tested in A549 cells; note: nearly all actives have a fitted effect of over 35% in size
VACV Venus inh – inhibitors of vaccinia virus (Venus reporter); Vaccinia virus Venus reporter expression, fluorescence; Potency, µM (highest dose often 36.5 µM), actives largely listed as inhibitors; actives 0.46% (n = 330,000); AID 720580; calls by dose curve; tested in A549 cells; note: nearly all actives have a fitted effect of over 30% in size
HCMV inh – human cytomegalovirus inhibition. actives 4.5% (n = 410,000). activity change, negative = inhibition, % at 57.5 µM. HFF cells, HCMV-luciferase reporter, 72 h; stronger effect = lower value. AID 1259415; in the data active = activity change below about -60%; inconclusive = no clear call, values can overlap the other calls; inactive = above about -39%
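Two-dose cell screen: HFF monolayers treated with compounds and infected with luciferase-expressing HCMV at 1 PFU/cell, 72 h at 37C, then lysed for luciferase measurement.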
FMDV inh – antivirals against foot and mouth disease virus; FMDV antiviral cell-based qHTS; Potency, µM (titrated, usually from 57.9 µM), hits mostly inhibitors; AID 1159524; actives 1.2% (n = 410,000); calls by dose curve; tested in HEK293T cells; note: read-out not given here; nearly all actives have a fitted effect of over 45% in size
Each line names hits and unclear results; the compound was inactive in the other large screens. Hits are enriched below; roughly 7.3% of the tested compounds scored in any of these assays.

Cc1ccccc1C(=O)Oc1ccc2ccc(O)cc2c1	none (no result: VACV mCherry inh, VACV Venus inh)
COCCn1c(SCC(=O)c2ccc(C)cc2C)nc2cc(C(=O)NC3CCCC3)ccc2c1=O	none (no result: HCV inhibitor)
O=[N+]([O-])c1ccccc1-c1cc(-c2ccccc2Br)no1	none (no result: HCV inhibitor, VACV mCherry inh, VACV Venus inh, FMDV inh)
CC(C)(C)c1cc(NC(=O)Nc2ccc(Cl)cc2Cl)no1	HCV inhibitor inconclusive
O=C(NC(=S)Nc1ccccc1N1CCOCC1)c1ccc(Br)cc1	HCV inhibitor inconclusive, HCMV inh -65.6 (no result: VACV mCherry inh, VACV Venus inh)
Nc1nc2ccccc2n1/N=C/c1ccc([N+](=O)[O-])s1	HCV inhibitor 3.5µM, VACV mCherry inh inconclusive, VACV Venus inh inconclusive, HCMV inh inconclusive
CCc1nn(CC(=O)NCCN2CCN(C)CC2)c(=O)c2cc3occc3n12	VACV Venus inh inconclusive, HCMV inh -103.7 (no result: VACV mCherry inh)
COc1ccccc1CNc1ncnc2ccc(-c3cccc(C#N)c3)cc12	none (no result: HCV inhibitor, VACV mCherry inh, VACV Venus inh, HCMV inh)
Cc1ccc(S(=O)(=O)c2nc(S(C)(=O)=O)sc2N2CCN(C)CC2)cc1	HCMV inh -103.8 (no result: VACV mCherry inh, VACV Venus inh)
C=CCn1c(C)cc(C2=NNC(=NCc3ccccc3)SC2)c1C	HCV inhibitor inconclusive
O=C(CSc1ccccn1)N1CCN(c2cccc(Cl)c2)CC1	HCMV inh -73 (no result: VACV mCherry inh, VACV Venus inh)
O=C(Nc1ccc(N2CCN(Cc3ccccc3F)CC2)cc1)c1ccc([N+](=O)[O-])o1	HCV inhibitor inconclusive, VACV mCherry inh 4µM, VACV Venus inh inconclusive, HCMV inh -100, FMDV inh inconclusive
Cc1ccc(-c2nc(CCNC(=O)c3ccco3)cs2)cc1	HCV inhibitor 10µM, FMDV inh inconclusive
CC(=O)C1=C(C)NC(SCC(=O)c2ccc(Cl)cc2)=C(C#N)C1c1ccco1 (stereo unspecified)	HCV inhibitor inconclusive
Cc1ccc(NC(=O)Cn2c(=O)n(CCC(=O)N3CCc4ccccc4C3)c(=O)c3ccccc32)c(C)c1	HCMV inh -65.5 (no result: HCV inhibitor)
CC(/C=N/NC(=O)CSc1nc(C)cc(C)n1)=C\c1ccccc1	FMDV inh inconclusive
O=C(CN1CCN(c2ncccn2)CC1)N1CCCc2c1c(=O)oc1ccc(O)cc21	VACV Venus inh inconclusive (no result: VACV mCherry inh)
Cc1cccc(-c2nc3ccccc3n3c(-c4ccccc4)c4c(=O)n(C)c(=O)n(C)c4c23)c1	none (no result: HCV inhibitor)
COc1ccccc1C(=O)Nc1ccc(-c2nc3ccccc3s2)c(C)c1	none (no result: HCV inhibitor)
CCNC(=O)c1ccc2c(c1)C1C3CCC(C3)C1C(c1ccccc1)N2 (stereo unspecified)	VACV mCherry inh inconclusive, VACV Venus inh inconclusive, HCMV inh -63
Cc1ccc(C)c(C2=NNC(=NCc3ccccc3)SC2)c1	HCV inhibitor inconclusive, HCMV inh -66.4
CCN(CC)S(=O)(=O)c1ccc(C(=O)C(C#N)c2ccccn2)cc1 (stereo unspecified)	HCV inhibitor 10µM, HCMV inh inconclusive (no result: FMDV inh)
C=CCN=C(CC)C1=C(O)CCCC1=O	HCMV inh -67
C/C(=N\NC(=O)Cn1c(C)nc2ccccc21)c1cccs1	HCV inhibitor inconclusive, HCMV inh -64, FMDV inh inconclusive
COc1ccccc1NC(=O)Nc1nc(CC(=O)NCc2ccc(F)cc2)cs1	HCV inhibitor 7.08µM, VACV mCherry inh inconclusive, VACV Venus inh inconclusive, FMDV inh 39.8µM
Cc1ccnn1CC(=O)N/N=C/c1ccc([N+](=O)[O-])s1	HCV inhibitor inconclusive, HCMV inh inconclusive (no result: VACV mCherry inh, VACV Venus inh)
CCN(CC)c1ccc(/C=C2\C=Cc3ccccc32)cc1	none (no result: HCV inhibitor, HCMV inh, FMDV inh)
Cc1nnnn1/C(=C\c1ccccc1)C(=O)OCC(=O)Nc1cccc(S(=O)(=O)N(C)C)c1	HCV inhibitor 10µM, HCMV inh -61.2, FMDV inh 14.1µM (no result: VACV mCherry inh, VACV Venus inh)
C[C@H]1CN([C@@H](C)CO)C(=O)c2cccc(NC(=O)C3CC3)c2O[C@H]1CN(C)Cc1ccc(C(F)(F)F)cc1	HCMV inh -88.4
